{
  "source": "PubChem BioAssay (NCI)",
  "note": "About 83,000 compounds went through this panel and 20% of them were active in at least one assay; those are over-represented in the sample as a whole.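 Cell lines were cultured in 96-well plates, exposed to a single compound concentration, and assessed for percent growth 48 hours later.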 Unmarked numbers belong to inactive results. The source made the active and inactive calls. How the source made its calls: active means growth percent below 10; inactive means the rest.",
  "data": [
    {"system": "UACC-62 melanoma", "assay": "NCI-60 one-dose screen, 48 h (100 = growth as untreated, 0 = no growth, -100 = all killed)", "conditions": "10 µM unless noted", "values": [
      {"smiles": "CCOc1ccccc1CN1CCc2nc3cc(C(C)(C)C)[nH]n3c(=O)c2C1", "growth": "102%"},
      {"smiles": "COc1ccc2sc(N(Cc3cccnc3)C(=O)c3ccc(C#N)cc3)nc2c1", "growth": "86.9%"},
      {"smiles": "COc1cc(/C=C2\\CN(S(=O)(=O)c3ccccc3)C/C(=C\\c3cc(CN4CCCC4)c(O)c(OC)c3)C2=O)cc(CN2CCCC2)c1O", "growth": "-60% (active)"},
      {"smiles": "Cc1c(C(=O)OCCO)cc(-c2ccc(Cl)cc2)n1-c1ccc(Cl)cc1Cl", "growth": "54.5%"},
      {"smiles": "CC(=O)n1cc(-c2c[nH]c3ccccc23)c(-c2ccc(Cl)cc2)n1", "growth": "93.5%"},
      {"smiles": "COc1cc(C=C2C(=O)N(C)C(=O)N(C)C2=O)cc(CN2CCCCC2)c1O", "growth": "96.8%"},
      {"smiles": "O=C(CSc1nc2ccccc2c(=O)n1-c1ccccc1)Nc1ccc(C(=O)/C=C/c2ccc(Cl)cc2)cc1", "growth": "86%"},
      {"smiles": "CCCCN1CCN(c2ccc3nc(-c4ccc5nc(-c6ccc(OC)c(OC)c6)[nH]c5c4)[nH]c3c2)CC1", "growth": "-58.5% (active)"},
      {"smiles": "CC(C)(C)c1ccc(C2CC(=O)C3=C(C2)Nc2ccccc2N(C(=O)c2ccccc2Cl)C3c2ccc(F)cc2)cc1", "note": "(stereo not drawn)", "growth": "-53.8% (active)"},
      {"smiles": "CCOC(=O)c1sc(-c2ccc(OS(=O)(=O)c3ccc(Br)s3)c(C=O)c2)nc1C", "growth": "12.3%"},
      {"smiles": "CC(=O)Nc1nc2c(s1)CCc1c-2cn(S(=O)(=O)c2ccccc2)c1-c1ccccc1", "growth": "58%"},
      {"smiles": "Clc1ccc(Oc2ccc(Nc3ncnc4onc(-c5ccccc5)c34)cc2)c(Cl)c1", "growth": "81%"},
      {"smiles": "CCN1C(=O)N(CC)C2Nn3c(s/c(=C\\c4ccccc4F)c3=O)=NC21", "note": "(stereo not drawn)", "growth": "36.7%"},
      {"smiles": "CCCCC1COc2cccc3c2N1C=C/C3=C\\C(=O)N(C)c1ccccc1", "note": "(stereo not drawn)", "growth": "36%"},
      {"smiles": "COC(=O)/C(=C\\c1c(-c2ccccc2)[nH]c2ccccc12)S(C)(=O)=O", "growth": "37.1%"},
      {"smiles": "COC(=O)c1c2c(c(C)[n+]([O-])c1C)C(=O)C=C(NCc1ccccc1)C2=O", "growth": "-72.3% (active)"},
      {"smiles": "c1ccc(CNc2nc(Nc3ccccc3)nc3ccccc23)cc1", "growth": "27.1%"},
      {"smiles": "COc1ccc(/C=C/C(=O)c2c(C)nc3ccccc3c2/C=C/c2ccccc2)cc1O", "growth": "48.6%"},
      {"smiles": "COc1ccc(OC)c(NC(=O)/C(C#N)=C/c2ccco2)c1", "growth": "86.5%"},
      {"smiles": "COC(=O)/C(CCC=C(C)C)=C1\\[C@@H](OC(C)=O)C[C@@]2(C)[C@H]1C[C@@H](O)[C@H]1[C@@]3(C)CC[C@H](NCCCNCCCCNCCCN)[C@@H](C)[C@@H]3CC[C@@]12C", "growth": "31.9%"},
      {"smiles": "O=C1c2cc(Br)ccc2Oc2cc([N+](=O)[O-])ccc2N1c1ccc(I)cc1F", "growth": "87.2%"},
      {"smiles": "O=C(Nc1ccc(Br)cc1F)c1cc(I)ccc1O", "growth": "3.48% (active)"},
      {"smiles": "COc1ccc(-c2cn3c(C(=O)Nc4ccccc4Cl)c(-c4ccccc4)c4c3n2CCCC4)cc1", "growth": "93.2%"},
      {"smiles": "CSc1nc2c(c(=O)[nH]1)N=C1c3ccccc3C(=O)C1C(c1ccccc1)N2", "note": "(stereo not drawn)", "growth": "37.8%"},
      {"smiles": "O=c1[nH]nnc2c1ncn2C1OC(CO)C(O)C1O", "note": "(stereo not drawn)", "growth": "58%"},
      {"smiles": "O=Cc1c(OCc2cnnn2CC(=O)Nc2ccc(Cl)cc2)ccc2ccccc12", "growth": "87%"},
      {"smiles": "O=C(c1nc2ccccc2[nH]1)C1[C@@H](c2cccc(O)c2)C2CC3CCCCC3N2[C@@]12C(=O)Nc1cc(Cl)ccc12", "note": "(stereo partly drawn)", "growth": "47.6%"},
      {"smiles": "Nc1nc(N)c2c(n1)NC1(C=C(O)c3ccccc31)C1=C(N2)c2ccccc2C1=O", "note": "(stereo not drawn)", "growth": "110%"},
      {"smiles": "COc1ccc(/C(C#N)=C/c2nc3c(N4CCOCC4)nc(Cl)nc3n2C)cc1OC", "growth": "-5.32% (active)"},
      {"smiles": "COc1cccc2c1C=C1CCCCC3=Cc4c(OC)cccc4OC13O2", "growth": "24.2%"},
      {"smiles": "COc1ccc(/C=C/C(=O)c2ccc(Nc3nc(NCCO)nc(Nc4ccc(Cl)cc4)n3)cc2)cc1", "growth": "69.7%"},
      {"smiles": "O=NN(C(=O)NC1CCC(C(=O)O)CC1)C1CCC(C(=O)O)CC1", "note": "(stereo not drawn)", "growth": "108%"},
      {"smiles": "CN1CCN(Cc2ccc(NC(=O)c3cncc(C#Cc4nc(N)nc5[nH]ncc45)c3)cc2C(F)(F)F)CC1", "growth": "89.3%"},
      {"smiles": "Nc1nc(-c2cnccn2)nn1-c1nc2ccccc2s1", "growth": "101%"},
      {"smiles": "CCOC(=O)c1cc2c(n1Cc1cc(OC)cc(OC)c1)-c1oncc1CCC2", "growth": "31.6%"},
      {"smiles": "CCOC(=O)c1c(Cl)c2c(n1Cc1ccccc1)-c1oncc1CCC2", "growth": "49.2%"},
      {"smiles": "COc1nc2c(c(=O)n1C)N=C1c3ccccc3C(=O)C1C(c1ccccc1)N2", "note": "(stereo not drawn)", "growth": "78.6%"},
      {"smiles": "CC1=C(CC(=O)c2cccc([N+](=O)[O-])c2)C(=O)c2ccccc2C1=O", "growth": "-50.8% (active)"},
      {"smiles": "O=C(Nc1ccc(-c2nc3cc4ccccc4cc3[nH]2)cc1)c1cccc(Br)c1", "growth": "39%"}
    ]},
    {"system": "LOX IMVI melanoma", "assay": "NCI-60 one-dose screen, 48 h (100 = growth as untreated, 0 = no growth, -100 = all killed)", "conditions": "10 µM unless noted", "values": [
      {"smiles": "CCOc1ccccc1CN1CCc2nc3cc(C(C)(C)C)[nH]n3c(=O)c2C1", "growth": "96.7%"},
      {"smiles": "COc1ccc2sc(N(Cc3cccnc3)C(=O)c3ccc(C#N)cc3)nc2c1", "growth": "75.9%"},
      {"smiles": "COc1cc(/C=C2\\CN(S(=O)(=O)c3ccccc3)C/C(=C\\c3cc(CN4CCCC4)c(O)c(OC)c3)C2=O)cc(CN2CCCC2)c1O", "growth": "-75.4% (active)"},
      {"smiles": "Cc1c(C(=O)OCCO)cc(-c2ccc(Cl)cc2)n1-c1ccc(Cl)cc1Cl", "growth": "65.1%"},
      {"smiles": "CC(=O)n1cc(-c2c[nH]c3ccccc23)c(-c2ccc(Cl)cc2)n1", "growth": "86.8%"},
      {"smiles": "COc1cc(C=C2C(=O)N(C)C(=O)N(C)C2=O)cc(CN2CCCCC2)c1O", "growth": "98.7%"},
      {"smiles": "O=C(CSc1nc2ccccc2c(=O)n1-c1ccccc1)Nc1ccc(C(=O)/C=C/c2ccc(Cl)cc2)cc1", "growth": "101%"},
      {"smiles": "CCCCN1CCN(c2ccc3nc(-c4ccc5nc(-c6ccc(OC)c(OC)c6)[nH]c5c4)[nH]c3c2)CC1", "growth": "-81.4% (active)"},
      {"smiles": "CC(C)(C)c1ccc(C2CC(=O)C3=C(C2)Nc2ccccc2N(C(=O)c2ccccc2Cl)C3c2ccc(F)cc2)cc1", "note": "(stereo not drawn)", "growth": "-11.8% (active)"},
      {"smiles": "CCOC(=O)c1sc(-c2ccc(OS(=O)(=O)c3ccc(Br)s3)c(C=O)c2)nc1C", "growth": "-54.5% (active)"},
      {"smiles": "CC(=O)Nc1nc2c(s1)CCc1c-2cn(S(=O)(=O)c2ccccc2)c1-c1ccccc1", "growth": "47.1%"},
      {"smiles": "Clc1ccc(Oc2ccc(Nc3ncnc4onc(-c5ccccc5)c34)cc2)c(Cl)c1", "growth": "98.4%"},
      {"smiles": "CCN1C(=O)N(CC)C2Nn3c(s/c(=C\\c4ccccc4F)c3=O)=NC21", "note": "(stereo not drawn)", "growth": "44.3%"},
      {"smiles": "CCCCC1COc2cccc3c2N1C=C/C3=C\\C(=O)N(C)c1ccccc1", "note": "(stereo not drawn)", "growth": "51.2%"},
      {"smiles": "COC(=O)/C(=C\\c1c(-c2ccccc2)[nH]c2ccccc12)S(C)(=O)=O", "growth": "45.1%"},
      {"smiles": "COC(=O)c1c2c(c(C)[n+]([O-])c1C)C(=O)C=C(NCc1ccccc1)C2=O", "growth": "-28.2% (active)"},
      {"smiles": "c1ccc(CNc2nc(Nc3ccccc3)nc3ccccc23)cc1", "growth": "59.6%"},
      {"smiles": "COc1ccc(/C=C/C(=O)c2c(C)nc3ccccc3c2/C=C/c2ccccc2)cc1O", "growth": "33%"},
      {"smiles": "COc1ccc(OC)c(NC(=O)/C(C#N)=C/c2ccco2)c1", "growth": "98.2%"},
      {"smiles": "COC(=O)/C(CCC=C(C)C)=C1\\[C@@H](OC(C)=O)C[C@@]2(C)[C@H]1C[C@@H](O)[C@H]1[C@@]3(C)CC[C@H](NCCCNCCCCNCCCN)[C@@H](C)[C@@H]3CC[C@@]12C", "growth": "52.9%"},
      {"smiles": "O=C1c2cc(Br)ccc2Oc2cc([N+](=O)[O-])ccc2N1c1ccc(I)cc1F", "growth": "93.5%"},
      {"smiles": "O=C(Nc1ccc(Br)cc1F)c1cc(I)ccc1O", "growth": "13.7%"},
      {"smiles": "COc1ccc(-c2cn3c(C(=O)Nc4ccccc4Cl)c(-c4ccccc4)c4c3n2CCCC4)cc1", "growth": "66.1%"},
      {"smiles": "CSc1nc2c(c(=O)[nH]1)N=C1c3ccccc3C(=O)C1C(c1ccccc1)N2", "note": "(stereo not drawn)", "growth": "51.9%"},
      {"smiles": "O=c1[nH]nnc2c1ncn2C1OC(CO)C(O)C1O", "note": "(stereo not drawn)", "growth": "22.6%"},
      {"smiles": "O=Cc1c(OCc2cnnn2CC(=O)Nc2ccc(Cl)cc2)ccc2ccccc12", "growth": "99.5%"},
      {"smiles": "O=C(c1nc2ccccc2[nH]1)C1[C@@H](c2cccc(O)c2)C2CC3CCCCC3N2[C@@]12C(=O)Nc1cc(Cl)ccc12", "note": "(stereo partly drawn)", "growth": "22.3%"},
      {"smiles": "Nc1nc(N)c2c(n1)NC1(C=C(O)c3ccccc31)C1=C(N2)c2ccccc2C1=O", "note": "(stereo not drawn)", "growth": "94.3%"},
      {"smiles": "COc1ccc(/C(C#N)=C/c2nc3c(N4CCOCC4)nc(Cl)nc3n2C)cc1OC", "growth": "-71% (active)"},
      {"smiles": "COc1cccc2c1C=C1CCCCC3=Cc4c(OC)cccc4OC13O2", "growth": "32.8%"},
      {"smiles": "COc1ccc(/C=C/C(=O)c2ccc(Nc3nc(NCCO)nc(Nc4ccc(Cl)cc4)n3)cc2)cc1", "growth": "61.6%"},
      {"smiles": "O=NN(C(=O)NC1CCC(C(=O)O)CC1)C1CCC(C(=O)O)CC1", "note": "(stereo not drawn)", "growth": "99.3%"},
      {"smiles": "CN1CCN(Cc2ccc(NC(=O)c3cncc(C#Cc4nc(N)nc5[nH]ncc45)c3)cc2C(F)(F)F)CC1", "growth": "88.1%"},
      {"smiles": "Nc1nc(-c2cnccn2)nn1-c1nc2ccccc2s1", "growth": "105%"},
      {"smiles": "CCOC(=O)c1cc2c(n1Cc1cc(OC)cc(OC)c1)-c1oncc1CCC2", "growth": "25.3%"},
      {"smiles": "CCOC(=O)c1c(Cl)c2c(n1Cc1ccccc1)-c1oncc1CCC2", "growth": "66.7%"},
      {"smiles": "COc1nc2c(c(=O)n1C)N=C1c3ccccc3C(=O)C1C(c1ccccc1)N2", "note": "(stereo not drawn)", "growth": "83.4%"},
      {"smiles": "CC1=C(CC(=O)c2cccc([N+](=O)[O-])c2)C(=O)c2ccccc2C1=O", "growth": "-51.9% (active)"},
      {"smiles": "O=C(Nc1ccc(-c2nc3cc4ccccc4cc3[nH]2)cc1)c1cccc(Br)c1", "growth": "-6.26% (active)"}
    ]}
  ]
}
